{
  "source": "PubChem BioAssay AID652257",
  "about": "(The Scripps Research Institute Molecular Screening Center, 2013)",
  "note": "Hit rate of the full screen: of about 370,000 compounds, about 4,800 (1.3%) were called active. This excerpt belongs to a sample that is enriched for actives. A number with no mark means an inactive call.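 Rule for the calls: active = inhibition above about 21% made by adding two undisclosed values (limit read from the data); inactive = the rest.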",
  "data": [
    {"target": "Protein arginine N-methyltransferase 1 (Homo sapiens) (UniProt Q99873)", "sequence (Q99873 whole entry, looked up)": "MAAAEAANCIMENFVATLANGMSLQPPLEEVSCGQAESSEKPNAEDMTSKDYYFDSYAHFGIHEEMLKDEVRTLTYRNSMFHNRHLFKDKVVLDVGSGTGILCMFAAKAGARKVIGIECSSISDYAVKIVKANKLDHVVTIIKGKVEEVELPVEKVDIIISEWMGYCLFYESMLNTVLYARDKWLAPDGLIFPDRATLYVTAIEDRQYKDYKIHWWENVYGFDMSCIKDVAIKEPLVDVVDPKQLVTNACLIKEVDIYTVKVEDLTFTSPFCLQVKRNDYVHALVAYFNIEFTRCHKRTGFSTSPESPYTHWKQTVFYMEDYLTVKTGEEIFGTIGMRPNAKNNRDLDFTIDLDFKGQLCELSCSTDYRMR", "test": "PRMT1 methyltransferase inhibitors, primary screen, biochemical, fluorescence polarization (AID 652257)", "conditions": "recombinant PRMT1, activity-based probe fluorescence polarization; at 2.79 µM; active compounds read high", "values": [
      {"smiles": "Cc1ccc(C2=CCN(C)C(=O)N2c2ccc(Cl)cc2)cc1", "inhibition": "1.54%"},
      {"smiles": "COc1cc(C(=S)N2CCOCC2)ccc1O", "inhibition": "24.1% (active)"},
      {"smiles": "COc1ccc(C)cc1NC(=S)Nc1ccccc1SC", "inhibition": "1.24%"},
      {"smiles": "O=C(N[C@H](C(=O)N1CCC[C@H]1C(=O)NCCc1ccccc1Cl)c1ccccc1)c1ccccc1", "inhibition": "4.7%"},
      {"smiles": "Nc1ccc2[nH]c(=S)sc2c1", "inhibition": "28.3% (active)"},
      {"smiles": "CCOc1ccc2[nH]c(=O)c(CN(Cc3nnnn3CCc3ccccc3)CC3CCCO3)cc2c1", "note": "(centres undefined)", "inhibition": "-1.4%"},
      {"smiles": "COc1ccc(C2CC=C(C(=O)O)C(c3ccccc3F)N2S(=O)(=O)c2ccc(C)cc2)cc1OC", "note": "(centres undefined)", "inhibition": "-1.02%"},
      {"smiles": "Cc1cccc(C)c1NC(=O)C(c1cccc(F)c1)N1CCN(C)CC1", "note": "(centres undefined)", "inhibition": "-4.4%"},
      {"smiles": "O=S(=O)(c1ccc(SCc2ccccc2)nc1)N1CCCCCC1", "inhibition": "-2.5%"},
      {"smiles": "CCOC(=O)c1c(N)c(C#N)nn1-c1ccccc1C(=O)OC", "inhibition": "6.05%"},
      {"smiles": "O=C(Nc1ccccc1)N1CCN(Cc2nc3ccccc3c(=O)[nH]2)CC1", "inhibition": "2.82%"},
      {"smiles": "CCOC(=O)C1CCN(C(=O)C(C)(C)NC(=O)Nc2ccccc2Cl)CC1", "inhibition": "-1.31%"},
      {"smiles": "Clc1cccc(-c2nc3nc4ccccc4nc3n2Cc2ccco2)c1", "inhibition": "34.2% (active)"},
      {"smiles": "CN(C)S(=O)(=O)c1cccc(-c2nn(-c3ccccc3)cc2/C=C2\\SC(=S)N(CC(=O)O)C2=O)c1", "inhibition": "28.2% (active)"},
      {"smiles": "O=C(O)CCC(=O)N(Cc1ccccc1)Cc1ccccc1", "inhibition": "-4.57%"},
      {"smiles": "O=C(NC(=S)Nc1ncccn1)c1ccccc1Br", "inhibition": "21.4% (active)"},
      {"smiles": "COC(=O)[C@]12C[C@H](CC(=O)NCCCN3CCCC3=O)C(=O)N(CCc3ccc(OC)c(OC)c3)C1=C[C@H](COCc1ccccc1)O[C@@H]2C", "inhibition": "-1.4%"},
      {"smiles": "CC(=O)Nc1ccc(NS(=O)(=O)c2cc(C)sc2C)cc1", "inhibition": "3.68%"},
      {"smiles": "Cc1sc(NC(=S)NC(=O)c2cccs2)nc1-c1ccc(CC(C)C)cc1", "inhibition": "-4.11%"},
      {"smiles": "COc1ccc(-n2c(SCC(=O)Nc3ccc(C)c(Cl)c3)nc3ccccc3c2=O)cc1", "inhibition": "0.06%"},
      {"smiles": "Cc1ccc(OCc2nnc(SC/C=C/c3ccccc3)n2Cc2ccco2)cc1", "inhibition": "-0.38%"},
      {"smiles": "Cc1nc2sc(C(c3ccco3)N3CCC4(CC3)OCCO4)c(O)n2n1", "note": "(centres undefined)", "inhibition": "8.34%"},
      {"smiles": "CC1CCN(C(=S)c2cccc(O)c2)CC1", "inhibition": "3%"},
      {"smiles": "O=C(OC12CCCN(C1)/C(=C/c1ccccc1)C2)c1ccco1", "note": "(centres undefined)", "inhibition": "-3.75%"},
      {"smiles": "CN(C)S(=O)(=O)c1ccc(N/C=C(\\[N+](=O)[O-])S(=O)(=O)c2ccccc2)cc1", "inhibition": "1.43%"},
      {"smiles": "COc1ccc(-n2c(SCC(=O)Nc3ccccc3-c3ccccc3)nnc2-c2cccnc2)cc1", "inhibition": "-3.53%"},
      {"smiles": "Cc1ccc(NC(=O)Cn2sc3ccccc3c2=O)cc1", "inhibition": "91.8% (active)"},
      {"smiles": "Cc1noc(C)c1C(=O)OC(C)C(=O)Nc1ccc2c(c1)OCO2", "note": "(centres undefined)", "inhibition": "-4.06%"},
      {"smiles": "COc1ccc(-c2nn(C)c(=O)c3ccccc23)cc1NC(=O)COc1ccccc1", "inhibition": "3.05%"},
      {"smiles": "CC1CCCCC1NC(=O)COC(=O)Cc1ccc(Br)cc1", "note": "(centres undefined)", "inhibition": "-4.22%"},
      {"smiles": "O=C(NCc1cccs1)C1CCN(S(=O)(=O)c2ccccc2[N+](=O)[O-])CC1", "inhibition": "-2.52%"},
      {"smiles": "CCOC(=O)c1ccc(N2C(=O)CC(N(C)Cc3ccccc3)C2=O)cc1", "note": "(centres undefined)", "inhibition": "1.83%"},
      {"smiles": "CCOCCCNC(=S)N1CCC(NC(=O)C2CCCCC2)CC1", "inhibition": "4.18%"},
      {"smiles": "CCC(c1nnnn1Cc1ccco1)N(CCc1ccccc1)Cc1cc2ccc(OC)cc2[nH]c1=O", "note": "(centres undefined)", "inhibition": "44.2% (active)"},
      {"smiles": "CC1(C)CC(CNCCC(c2ccc(F)cc2)c2ccco2)CCO1", "note": "(centres undefined)", "inhibition": "-2.86%"},
      {"smiles": "CC(=O)N1CCN(C(=O)c2cc(-c3ccc(Cl)s3)nc3ccccc23)CC1", "inhibition": "2.92%"},
      {"smiles": "O=C(C1CCN(S(=O)(=O)c2ccccc2)CC1)N1CCN(C2CCCCC2)CC1", "inhibition": "-0.34%"},
      {"smiles": "CC(CCN1CCC(C(O)(c2ccccc2)c2ccccc2)CC1)Oc1ccc(C(F)(F)F)cc1", "note": "(centres undefined)", "inhibition": "0.57%"},
      {"smiles": "O=C(CCN1C(=O)c2ccccc2C1=O)NCCCn1ccnc1", "inhibition": "1.79%"},
      {"smiles": "C=CCN1C(=O)[C@@H](CC(=O)NCCCOCCCC)[C@]2(C(=O)OCC)CCCCC/C=C/12", "inhibition": "2.37%"},
      {"smiles": "COc1ccc(OCC(=O)OCCN(C)C)cc1", "inhibition": "-3.78%"},
      {"smiles": "CN1C2CCC1CC(NC(=O)c1ccc([N+](=O)[O-])cc1)C2", "note": "(centres undefined)", "inhibition": "-4.9%"},
      {"smiles": "C[n+]1ccc(/C=C/c2c[nH]c3ccccc23)cc1", "inhibition": "4.53%"},
      {"smiles": "CCn1c(=S)sc2c(=O)n(CC(=O)Nc3ccc(OC)cc3)c(C)nc21", "inhibition": "0.4%"},
      {"smiles": "c1ccc2c(C[n+]3csc4ccccc43)cccc2c1", "inhibition": "31.2% (active)"},
      {"smiles": "C=CCOC/C=C/C#CCN(CC=C)Cc1ccc(OC)cc1OC", "inhibition": "-0.66%"},
      {"smiles": "N#Cc1ccccc1OC[C@@H](O)CN1CCC(C(O)(c2ccccc2)c2ccccc2)CC1", "inhibition": "-3.45%"},
      {"smiles": "COC(=O)C12C=C3CC(c4ccccc4)=C3C(=O)N1Cc1[nH]c3ccccc3c1C2", "note": "(centres undefined)", "inhibition": "-2.05%"},
      {"smiles": "CC(C)[C@@H](C)/C=C/[C@@H](C)[C@H]1CC[C@@H]2[C@]1(C)CCC1[C@]23C=C[C@]2(C[C@@H](O)CC[C@]12C)N(c1ccc([N+](=O)[O-])cn1)O3", "note": "(some centres undefined)", "inhibition": "1.5%"},
      {"smiles": "CC(=O)N1CCN(C(=O)c2cc(-c3ccc(C)o3)nc3ccccc23)CC1", "inhibition": "32.5% (active)"},
      {"smiles": "COC(=O)C[C@H]1CC[C@H]2[C@H](COc3ccc(NC(=O)C4CC4)cc3C(=O)N2C)O1", "inhibition": "1.52%"},
      {"smiles": "CCN(CC)C(=O)C(C)N1c2cccc3cccc(c23)S1(=O)=O", "note": "(centres undefined)", "inhibition": "-0.89%"},
      {"smiles": "COc1cc(NC(=S)N2CCCC(C)C2)c(OC)cc1Cl", "note": "(centres undefined)", "inhibition": "40.8% (active)"},
      {"smiles": "CC(C)C(C#CC1CC1)N(Cc1ccc2c(c1)OCO2)C(N)=NC(=O)/C=C/c1cccc(C(F)(F)F)c1", "note": "(centres undefined)", "inhibition": "1.58%"},
      {"smiles": "CCOC(=O)/C=C/C(=O)OCC(=O)NC(c1ccccc1)c1ccccc1", "inhibition": "8.52%"},
      {"smiles": "O=C(CSc1n[nH]c(-c2cccnc2)n1)Nc1ccnc2ccccc12", "inhibition": "-1.69%"},
      {"smiles": "O=C(CC1N=C2c3ccccc3N=C(SCc3ccccc3Cl)N2C1=O)NCc1ccco1", "note": "(centres undefined)", "inhibition": "26.2% (active)"},
      {"smiles": "CN[C@H]1C[C@H]2c3[nH]c4c(-c5ccccc5)cccc4c3CCN2C(=O)[C@H]1[C@H](C)O", "inhibition": "6.14%"},
      {"smiles": "Cc1ccc(N/N=C2\\COC(C)(C)CC2=O)cc1", "inhibition": "-2.4%"},
      {"smiles": "CCc1ccccc1N1C(=O)C2C3CC(=O)C(c4ccccc43)C2C1=O", "note": "(centres undefined)", "inhibition": "-4.03%"},
      {"smiles": "NC(=O)C1(N2CCCCC2)CCN(C2CC(=O)N(Cc3ccc(N4CCCC4=O)cc3)C2=O)CC1", "note": "(centres undefined)", "inhibition": "41.5% (active)"},
      {"smiles": "NC(=O)c1ncn([C@@H]2O[C@H](CNCc3cnc(N4CCOCC4)s3)[C@@H](O)[C@H]2O)n1", "inhibition": "-0.65%"},
      {"smiles": "C=CCN1C(=O)[C@H](CC(=O)NCCCN2CCCC2=O)[C@@]2(C(=O)OCC)CCCC=C12", "inhibition": "0.15%"},
      {"smiles": "C=CS(=O)(=O)N(Cc1nnn(Cc2ccccc2)c1Br)[C@H](C(=O)OC)C(C)C", "inhibition": "-6.2%"}
    ]}
  ]
}
